Experiments:
Assay in all cases: log2 ratio of Biotin-Ahx-Ub-VS probe labelling (fragment/DMSO); higher = less target engagement (more negative = stronger competition), active = hit call of the paper (q ≤ 0.05, log2 ratio ≤ -1)
Settings in all cases: compound concentration: 200 uM; treatment time: 3 h
USP42 = biological target: T1, USP42 (UniProt Q9H9J4)
T1 sequence (whole entry): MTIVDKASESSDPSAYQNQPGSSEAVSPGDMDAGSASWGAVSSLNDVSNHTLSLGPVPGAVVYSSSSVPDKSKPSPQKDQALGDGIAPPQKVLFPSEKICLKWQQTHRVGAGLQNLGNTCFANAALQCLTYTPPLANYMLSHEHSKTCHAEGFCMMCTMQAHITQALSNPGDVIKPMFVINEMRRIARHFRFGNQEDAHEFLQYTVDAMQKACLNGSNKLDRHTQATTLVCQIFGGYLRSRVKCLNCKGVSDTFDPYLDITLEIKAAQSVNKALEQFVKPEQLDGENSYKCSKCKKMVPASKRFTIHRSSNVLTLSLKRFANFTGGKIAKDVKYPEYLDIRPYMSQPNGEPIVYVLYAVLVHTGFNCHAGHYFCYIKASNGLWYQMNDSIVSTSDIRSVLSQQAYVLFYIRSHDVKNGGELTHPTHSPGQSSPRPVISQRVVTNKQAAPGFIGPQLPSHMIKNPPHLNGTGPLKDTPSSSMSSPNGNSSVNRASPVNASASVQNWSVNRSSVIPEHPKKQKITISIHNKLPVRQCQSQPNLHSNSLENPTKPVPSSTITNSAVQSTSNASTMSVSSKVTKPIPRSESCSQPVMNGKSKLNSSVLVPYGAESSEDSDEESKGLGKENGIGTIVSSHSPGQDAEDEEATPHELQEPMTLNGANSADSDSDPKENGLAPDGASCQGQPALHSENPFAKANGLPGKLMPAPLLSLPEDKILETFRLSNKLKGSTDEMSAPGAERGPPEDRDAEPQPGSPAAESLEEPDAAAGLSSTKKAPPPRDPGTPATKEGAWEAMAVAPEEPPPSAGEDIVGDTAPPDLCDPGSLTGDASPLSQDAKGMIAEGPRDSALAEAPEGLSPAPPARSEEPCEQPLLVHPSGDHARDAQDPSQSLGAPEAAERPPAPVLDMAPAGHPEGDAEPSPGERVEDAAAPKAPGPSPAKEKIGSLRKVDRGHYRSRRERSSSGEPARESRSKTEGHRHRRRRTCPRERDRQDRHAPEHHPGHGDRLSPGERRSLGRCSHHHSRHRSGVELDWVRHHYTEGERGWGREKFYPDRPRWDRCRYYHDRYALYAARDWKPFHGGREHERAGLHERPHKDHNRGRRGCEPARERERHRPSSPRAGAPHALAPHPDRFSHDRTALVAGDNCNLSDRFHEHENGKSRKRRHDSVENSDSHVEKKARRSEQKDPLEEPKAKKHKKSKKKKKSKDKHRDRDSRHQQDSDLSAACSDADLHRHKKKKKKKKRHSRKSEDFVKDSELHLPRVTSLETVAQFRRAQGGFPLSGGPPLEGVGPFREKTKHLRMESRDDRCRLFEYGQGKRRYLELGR
In short: (§1)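 Labelled DUBs were enriched with NeutrAvidin, digested with LysC and trypsin, and run by diaPASEF LC-MS/MS. The labelling used Biotin-Ahx-Ub-VS at 0.5 µM final for 1 h on HEK293T lysate (495 µg per sample) previously treated in triplicate with fragment at 200 µM or vehicle for 3 h. Values are average log2 fragment/vehicle ratios by unpaired t-test on global-median-normalised Spectronaut quantities of proteins with ≥2 unique peptides.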

USP46 = USP46 (UniProt P62068)
Chain of USP46 (P62068 whole entry): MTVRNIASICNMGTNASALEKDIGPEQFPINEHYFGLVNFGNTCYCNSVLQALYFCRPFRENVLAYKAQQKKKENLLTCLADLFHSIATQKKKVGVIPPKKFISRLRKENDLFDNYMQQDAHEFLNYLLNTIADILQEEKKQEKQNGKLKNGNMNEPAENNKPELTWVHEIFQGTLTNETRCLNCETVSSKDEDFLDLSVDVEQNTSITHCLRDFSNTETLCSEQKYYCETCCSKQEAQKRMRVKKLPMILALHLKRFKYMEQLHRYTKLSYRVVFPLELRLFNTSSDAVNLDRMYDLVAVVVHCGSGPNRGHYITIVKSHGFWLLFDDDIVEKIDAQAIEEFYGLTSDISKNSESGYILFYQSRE
In short: as §1

USP47 = biological target: T2, USP47 (UniProt Q96K76)
T2 sequence (whole entry): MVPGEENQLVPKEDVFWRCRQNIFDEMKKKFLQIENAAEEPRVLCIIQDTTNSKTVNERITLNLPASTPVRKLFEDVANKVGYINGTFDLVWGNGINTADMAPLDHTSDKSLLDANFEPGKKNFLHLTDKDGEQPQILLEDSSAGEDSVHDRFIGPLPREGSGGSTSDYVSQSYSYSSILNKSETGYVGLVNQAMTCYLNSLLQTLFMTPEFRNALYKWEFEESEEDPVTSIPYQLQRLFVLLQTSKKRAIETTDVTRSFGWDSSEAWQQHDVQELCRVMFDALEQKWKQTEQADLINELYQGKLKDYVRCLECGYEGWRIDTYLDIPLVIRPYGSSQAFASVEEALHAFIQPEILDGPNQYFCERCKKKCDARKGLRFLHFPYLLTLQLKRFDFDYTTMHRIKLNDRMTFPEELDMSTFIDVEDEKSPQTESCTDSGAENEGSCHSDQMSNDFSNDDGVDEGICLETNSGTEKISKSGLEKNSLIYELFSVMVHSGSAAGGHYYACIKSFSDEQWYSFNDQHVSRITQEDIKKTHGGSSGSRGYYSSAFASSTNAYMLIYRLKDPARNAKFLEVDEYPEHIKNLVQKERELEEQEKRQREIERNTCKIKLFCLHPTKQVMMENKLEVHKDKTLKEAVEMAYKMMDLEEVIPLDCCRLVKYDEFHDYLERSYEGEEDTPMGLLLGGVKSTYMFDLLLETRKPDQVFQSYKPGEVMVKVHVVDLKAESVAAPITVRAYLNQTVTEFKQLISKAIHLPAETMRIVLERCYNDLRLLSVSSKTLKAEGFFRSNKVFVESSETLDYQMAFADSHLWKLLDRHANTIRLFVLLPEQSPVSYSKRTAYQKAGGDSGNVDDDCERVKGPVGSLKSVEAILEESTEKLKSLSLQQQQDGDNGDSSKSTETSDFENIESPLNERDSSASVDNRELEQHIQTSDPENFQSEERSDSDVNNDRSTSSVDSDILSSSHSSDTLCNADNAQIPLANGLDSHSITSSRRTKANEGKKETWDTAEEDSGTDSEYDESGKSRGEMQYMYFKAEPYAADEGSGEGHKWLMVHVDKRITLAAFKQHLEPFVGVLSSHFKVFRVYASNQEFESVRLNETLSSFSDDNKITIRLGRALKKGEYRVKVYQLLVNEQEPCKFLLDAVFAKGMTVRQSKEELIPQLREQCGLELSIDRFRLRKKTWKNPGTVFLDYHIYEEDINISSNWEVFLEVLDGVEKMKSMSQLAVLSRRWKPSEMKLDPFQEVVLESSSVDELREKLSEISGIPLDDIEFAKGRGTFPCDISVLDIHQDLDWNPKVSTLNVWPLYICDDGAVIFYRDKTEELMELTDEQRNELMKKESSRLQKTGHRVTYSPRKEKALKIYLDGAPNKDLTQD
In short: as §1

USP48 = biological target: T3, USP48 (UniProt Q86UV5)
T3 sequence (whole entry): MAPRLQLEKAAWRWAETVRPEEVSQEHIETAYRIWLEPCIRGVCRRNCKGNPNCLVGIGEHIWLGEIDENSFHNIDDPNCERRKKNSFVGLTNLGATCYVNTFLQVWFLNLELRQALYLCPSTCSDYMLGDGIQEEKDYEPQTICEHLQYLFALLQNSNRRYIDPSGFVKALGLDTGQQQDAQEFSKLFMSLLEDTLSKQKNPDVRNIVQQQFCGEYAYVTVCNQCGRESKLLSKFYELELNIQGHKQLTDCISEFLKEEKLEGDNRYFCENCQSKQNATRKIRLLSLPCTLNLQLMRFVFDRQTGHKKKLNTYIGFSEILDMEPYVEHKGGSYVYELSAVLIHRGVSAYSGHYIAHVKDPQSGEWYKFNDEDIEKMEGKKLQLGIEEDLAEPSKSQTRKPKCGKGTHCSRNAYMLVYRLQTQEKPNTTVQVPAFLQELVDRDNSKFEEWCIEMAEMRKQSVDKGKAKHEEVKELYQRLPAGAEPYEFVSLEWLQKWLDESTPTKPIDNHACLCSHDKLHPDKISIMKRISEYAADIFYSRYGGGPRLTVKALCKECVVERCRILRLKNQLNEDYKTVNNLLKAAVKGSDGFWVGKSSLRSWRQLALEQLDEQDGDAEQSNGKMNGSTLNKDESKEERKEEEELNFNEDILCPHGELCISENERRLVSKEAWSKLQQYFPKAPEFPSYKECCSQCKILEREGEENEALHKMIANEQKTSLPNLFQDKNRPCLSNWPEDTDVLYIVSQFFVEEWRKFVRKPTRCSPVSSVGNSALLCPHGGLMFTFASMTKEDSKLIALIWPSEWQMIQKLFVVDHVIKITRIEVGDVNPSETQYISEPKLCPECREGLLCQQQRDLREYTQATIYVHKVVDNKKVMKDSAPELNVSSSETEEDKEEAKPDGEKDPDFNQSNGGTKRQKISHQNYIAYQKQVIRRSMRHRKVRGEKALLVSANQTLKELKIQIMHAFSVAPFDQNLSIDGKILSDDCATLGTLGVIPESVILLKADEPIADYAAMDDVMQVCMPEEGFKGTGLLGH
In short: as §1

USP5 = biological target: T4, USP5 (UniProt P45974)
T4 sequence (whole entry): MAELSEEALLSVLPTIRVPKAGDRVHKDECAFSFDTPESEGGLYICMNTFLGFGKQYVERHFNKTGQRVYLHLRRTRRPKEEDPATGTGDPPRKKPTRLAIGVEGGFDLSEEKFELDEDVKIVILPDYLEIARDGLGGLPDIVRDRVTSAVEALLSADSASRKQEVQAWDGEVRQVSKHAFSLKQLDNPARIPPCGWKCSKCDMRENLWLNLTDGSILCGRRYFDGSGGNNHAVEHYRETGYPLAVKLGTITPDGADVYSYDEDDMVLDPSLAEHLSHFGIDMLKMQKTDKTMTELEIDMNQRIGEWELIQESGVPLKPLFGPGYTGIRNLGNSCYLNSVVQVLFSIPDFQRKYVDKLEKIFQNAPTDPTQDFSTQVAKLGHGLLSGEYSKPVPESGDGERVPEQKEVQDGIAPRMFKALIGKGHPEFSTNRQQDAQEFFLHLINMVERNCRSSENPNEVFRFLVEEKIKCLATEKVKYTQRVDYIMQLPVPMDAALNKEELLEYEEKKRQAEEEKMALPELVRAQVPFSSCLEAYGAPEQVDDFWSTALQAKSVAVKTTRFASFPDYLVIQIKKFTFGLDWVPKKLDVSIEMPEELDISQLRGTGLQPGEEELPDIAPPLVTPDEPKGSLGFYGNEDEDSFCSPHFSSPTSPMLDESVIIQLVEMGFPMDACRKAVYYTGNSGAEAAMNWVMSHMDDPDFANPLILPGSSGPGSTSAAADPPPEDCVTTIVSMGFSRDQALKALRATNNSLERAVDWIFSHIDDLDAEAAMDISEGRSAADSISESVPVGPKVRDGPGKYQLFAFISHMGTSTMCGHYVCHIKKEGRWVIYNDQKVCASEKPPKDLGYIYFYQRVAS
In short: as §1

USP54 = USP54 (UniProt Q70EL1)
In short: as §1

USP7 = USP7 (UniProt Q93009)
Chain of USP7 (Q93009 whole entry, looked up): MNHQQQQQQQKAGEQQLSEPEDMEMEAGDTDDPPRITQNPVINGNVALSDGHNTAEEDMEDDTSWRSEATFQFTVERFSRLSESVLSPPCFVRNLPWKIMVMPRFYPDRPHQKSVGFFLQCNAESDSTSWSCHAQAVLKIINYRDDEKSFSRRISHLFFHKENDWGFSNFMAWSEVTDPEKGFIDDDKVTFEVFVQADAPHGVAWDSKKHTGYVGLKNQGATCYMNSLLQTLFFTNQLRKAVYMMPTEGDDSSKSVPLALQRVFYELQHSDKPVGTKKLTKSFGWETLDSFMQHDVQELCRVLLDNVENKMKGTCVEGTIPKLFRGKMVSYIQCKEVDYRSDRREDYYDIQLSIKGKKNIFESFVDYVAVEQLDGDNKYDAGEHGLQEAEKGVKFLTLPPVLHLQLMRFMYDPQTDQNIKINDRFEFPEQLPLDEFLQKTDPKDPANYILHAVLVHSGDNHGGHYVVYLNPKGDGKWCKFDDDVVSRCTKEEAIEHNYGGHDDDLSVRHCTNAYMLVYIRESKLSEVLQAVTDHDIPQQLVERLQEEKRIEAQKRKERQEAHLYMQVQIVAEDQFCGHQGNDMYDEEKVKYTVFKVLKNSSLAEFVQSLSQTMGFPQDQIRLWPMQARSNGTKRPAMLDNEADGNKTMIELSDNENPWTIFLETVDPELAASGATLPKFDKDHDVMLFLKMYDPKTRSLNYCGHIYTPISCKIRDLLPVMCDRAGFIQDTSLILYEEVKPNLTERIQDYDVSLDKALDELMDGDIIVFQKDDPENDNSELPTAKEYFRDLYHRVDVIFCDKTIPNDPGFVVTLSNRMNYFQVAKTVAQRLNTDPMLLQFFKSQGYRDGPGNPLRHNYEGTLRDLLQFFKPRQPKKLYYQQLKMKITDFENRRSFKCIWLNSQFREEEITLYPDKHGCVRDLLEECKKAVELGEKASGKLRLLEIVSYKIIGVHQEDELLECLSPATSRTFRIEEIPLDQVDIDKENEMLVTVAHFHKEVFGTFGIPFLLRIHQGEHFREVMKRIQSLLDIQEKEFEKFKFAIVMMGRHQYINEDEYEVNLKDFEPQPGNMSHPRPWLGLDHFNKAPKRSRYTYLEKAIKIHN
In short: as §1

USP8 = biological target: T5, USP8 (UniProt P40818)
T5 sequence (whole entry): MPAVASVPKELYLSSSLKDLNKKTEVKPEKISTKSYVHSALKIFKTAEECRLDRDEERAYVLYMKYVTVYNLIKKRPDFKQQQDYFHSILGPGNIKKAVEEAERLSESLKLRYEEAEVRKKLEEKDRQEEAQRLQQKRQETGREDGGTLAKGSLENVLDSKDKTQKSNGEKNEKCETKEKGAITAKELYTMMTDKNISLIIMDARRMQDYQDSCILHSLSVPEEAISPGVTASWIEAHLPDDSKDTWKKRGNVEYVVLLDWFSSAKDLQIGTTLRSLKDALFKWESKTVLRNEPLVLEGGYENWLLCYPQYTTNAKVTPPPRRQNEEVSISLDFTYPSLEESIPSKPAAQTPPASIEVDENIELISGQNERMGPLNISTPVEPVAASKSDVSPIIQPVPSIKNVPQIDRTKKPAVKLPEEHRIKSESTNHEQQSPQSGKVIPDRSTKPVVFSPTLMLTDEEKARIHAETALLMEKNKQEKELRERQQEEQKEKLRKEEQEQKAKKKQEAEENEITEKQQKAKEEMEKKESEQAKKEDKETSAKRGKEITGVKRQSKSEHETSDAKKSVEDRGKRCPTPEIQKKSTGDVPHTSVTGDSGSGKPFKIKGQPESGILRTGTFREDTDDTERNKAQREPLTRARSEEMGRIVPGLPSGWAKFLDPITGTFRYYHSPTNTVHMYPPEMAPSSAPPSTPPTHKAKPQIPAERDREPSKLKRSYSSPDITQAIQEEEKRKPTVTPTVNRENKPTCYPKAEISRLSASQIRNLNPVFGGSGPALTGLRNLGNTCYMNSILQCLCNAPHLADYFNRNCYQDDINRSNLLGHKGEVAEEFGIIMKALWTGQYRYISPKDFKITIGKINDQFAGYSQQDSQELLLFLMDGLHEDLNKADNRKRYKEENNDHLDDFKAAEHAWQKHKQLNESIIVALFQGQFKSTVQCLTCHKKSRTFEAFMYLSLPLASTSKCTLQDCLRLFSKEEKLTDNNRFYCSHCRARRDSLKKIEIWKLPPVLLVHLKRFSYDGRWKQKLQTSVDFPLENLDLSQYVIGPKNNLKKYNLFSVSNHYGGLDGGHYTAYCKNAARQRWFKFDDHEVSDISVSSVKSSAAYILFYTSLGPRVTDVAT
In short: as §1

USP9X = USP9X (UniProt Q93008)
Chain of USP9X (Q93008 whole entry): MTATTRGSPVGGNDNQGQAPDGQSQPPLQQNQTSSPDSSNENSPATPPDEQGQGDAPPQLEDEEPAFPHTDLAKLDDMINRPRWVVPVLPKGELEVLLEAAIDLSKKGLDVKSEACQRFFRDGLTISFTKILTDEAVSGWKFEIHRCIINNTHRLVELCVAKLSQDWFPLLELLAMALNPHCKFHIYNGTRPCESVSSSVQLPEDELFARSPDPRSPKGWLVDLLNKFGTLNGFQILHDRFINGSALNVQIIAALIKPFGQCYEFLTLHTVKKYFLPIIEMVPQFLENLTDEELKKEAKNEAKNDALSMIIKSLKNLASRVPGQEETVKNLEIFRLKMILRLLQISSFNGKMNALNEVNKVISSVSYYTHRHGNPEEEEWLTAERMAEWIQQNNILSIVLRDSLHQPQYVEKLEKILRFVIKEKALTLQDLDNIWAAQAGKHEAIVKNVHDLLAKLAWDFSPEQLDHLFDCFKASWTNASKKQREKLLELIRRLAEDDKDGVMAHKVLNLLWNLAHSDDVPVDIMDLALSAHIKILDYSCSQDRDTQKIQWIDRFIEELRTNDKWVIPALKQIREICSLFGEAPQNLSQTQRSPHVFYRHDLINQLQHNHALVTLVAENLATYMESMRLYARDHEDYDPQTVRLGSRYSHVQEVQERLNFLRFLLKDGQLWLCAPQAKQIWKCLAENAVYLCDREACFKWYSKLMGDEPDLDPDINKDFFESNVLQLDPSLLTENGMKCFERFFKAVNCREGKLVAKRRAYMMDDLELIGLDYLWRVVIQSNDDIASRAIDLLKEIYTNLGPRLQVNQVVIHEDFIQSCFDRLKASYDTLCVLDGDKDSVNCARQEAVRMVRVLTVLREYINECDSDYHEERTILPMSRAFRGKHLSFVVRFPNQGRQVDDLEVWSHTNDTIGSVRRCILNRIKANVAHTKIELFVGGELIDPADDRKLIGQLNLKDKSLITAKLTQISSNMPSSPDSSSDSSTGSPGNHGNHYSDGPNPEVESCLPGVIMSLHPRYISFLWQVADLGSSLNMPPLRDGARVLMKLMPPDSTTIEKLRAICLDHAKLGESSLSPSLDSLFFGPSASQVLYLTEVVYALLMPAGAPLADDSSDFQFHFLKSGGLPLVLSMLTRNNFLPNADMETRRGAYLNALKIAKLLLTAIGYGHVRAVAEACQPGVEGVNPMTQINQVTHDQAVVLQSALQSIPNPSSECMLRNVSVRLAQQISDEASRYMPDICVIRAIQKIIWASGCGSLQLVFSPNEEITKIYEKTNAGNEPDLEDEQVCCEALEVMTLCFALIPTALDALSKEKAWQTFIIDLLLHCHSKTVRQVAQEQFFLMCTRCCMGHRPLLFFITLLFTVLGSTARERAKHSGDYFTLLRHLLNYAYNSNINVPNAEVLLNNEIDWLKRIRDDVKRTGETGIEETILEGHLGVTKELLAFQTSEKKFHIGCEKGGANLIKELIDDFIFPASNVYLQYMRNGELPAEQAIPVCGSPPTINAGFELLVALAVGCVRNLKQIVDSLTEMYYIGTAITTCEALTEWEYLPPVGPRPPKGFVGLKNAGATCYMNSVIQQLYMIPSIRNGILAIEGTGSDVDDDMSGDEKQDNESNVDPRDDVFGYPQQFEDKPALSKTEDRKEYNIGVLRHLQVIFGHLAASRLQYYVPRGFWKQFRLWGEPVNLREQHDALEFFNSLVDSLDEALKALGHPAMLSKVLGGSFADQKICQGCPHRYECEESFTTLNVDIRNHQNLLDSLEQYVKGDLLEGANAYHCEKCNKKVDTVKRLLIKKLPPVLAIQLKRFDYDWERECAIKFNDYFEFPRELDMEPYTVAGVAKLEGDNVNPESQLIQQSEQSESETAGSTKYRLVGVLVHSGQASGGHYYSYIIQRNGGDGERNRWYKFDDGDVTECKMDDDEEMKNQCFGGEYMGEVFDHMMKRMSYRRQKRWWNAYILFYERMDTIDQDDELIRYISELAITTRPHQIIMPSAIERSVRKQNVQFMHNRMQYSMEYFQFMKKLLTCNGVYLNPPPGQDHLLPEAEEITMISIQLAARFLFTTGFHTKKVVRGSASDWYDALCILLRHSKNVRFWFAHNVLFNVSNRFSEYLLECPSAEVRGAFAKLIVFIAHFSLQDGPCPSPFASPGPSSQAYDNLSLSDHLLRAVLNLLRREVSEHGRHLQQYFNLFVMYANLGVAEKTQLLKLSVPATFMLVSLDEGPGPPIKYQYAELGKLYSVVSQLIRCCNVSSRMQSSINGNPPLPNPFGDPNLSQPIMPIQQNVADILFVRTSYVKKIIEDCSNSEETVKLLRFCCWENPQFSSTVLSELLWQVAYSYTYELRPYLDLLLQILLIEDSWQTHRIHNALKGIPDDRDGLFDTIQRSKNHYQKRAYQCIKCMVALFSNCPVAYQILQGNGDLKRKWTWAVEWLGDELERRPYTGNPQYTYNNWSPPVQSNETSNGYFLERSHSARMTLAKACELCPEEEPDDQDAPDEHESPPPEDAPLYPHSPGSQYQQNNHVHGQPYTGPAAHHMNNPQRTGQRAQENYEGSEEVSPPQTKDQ
In short: as §1

UniProt O00487 = biological target: UniProt O00487
Chain of UniProt O00487 (O00487 whole entry): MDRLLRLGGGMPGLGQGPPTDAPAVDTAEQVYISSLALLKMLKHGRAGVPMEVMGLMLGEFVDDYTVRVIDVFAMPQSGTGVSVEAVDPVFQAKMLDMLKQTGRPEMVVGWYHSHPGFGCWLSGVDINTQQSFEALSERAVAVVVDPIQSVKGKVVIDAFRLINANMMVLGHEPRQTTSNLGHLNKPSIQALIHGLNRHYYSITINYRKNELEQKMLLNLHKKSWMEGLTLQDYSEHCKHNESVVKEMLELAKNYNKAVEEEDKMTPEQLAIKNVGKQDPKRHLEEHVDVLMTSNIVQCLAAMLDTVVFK
In short: as §1

Measured: log2 ratio of Biotin-Ahx-Ub-VS probe labelling

NC(=O)C(Cc1ccccc1)NC(=O)CCl (stereo not given)
inactive: USP42 -0.119 | USP46 0.0497 | USP47 -0.239 | USP48 -0.238 | USP5 0.0132 | USP54 0.357 | USP7 -0.174 | USP8 -0.047 | USP9X -0.099 | UniProt O00487 -0.162

CC1(NC(=O)CCl)CCS(=O)(=O)C1 (stereo not given)
inactive: USP42 0.324 | USP46 -0.538 | USP47 -0.0229 | USP48 -0.544 | USP5 -0.73 | USP54 1.09 | USP7 -0.793 | USP8 -0.788 | USP9X -0.847 | UniProt O00487 -0.00664

Cl.O=C(CCl)NCc1ccnc(Oc2ccccc2F)c1
inactive: USP42 -0.336 | USP46 0.0702 | USP47 -0.71 | USP48 -0.278 | USP5 0.126 | USP54 0.365 | USP7 -0.357 | USP8 -0.181 | USP9X -0.17 | UniProt O00487 0.13

Cc1cc(Cl)ccc1NC(=O)CCl
inactive: USP42 -0.0727 | USP46 -0.0701 | USP47 -0.176 | USP48 -0.173 | USP5 -0.0552 | USP54 -0.075 | USP7 -0.304 | USP8 0.0468 | USP9X -0.0827 | UniProt O00487 -0.165

From the supplement of paper PMC11732987, “Enantioselective OTUD7B fragment discovery through chemoproteomics screening and high-throughput optimisation” (Communications Chemistry, 2025)
